Experimental data taken from PubChem BioAssay.
A number with no mark means an inactive call. Activity calls are given as the source filed them. Rule as the data show it, unless noted: active = inhibition above about 25%; inactive = the rest.

Key:
[1] = target: Nuclear receptor coactivator 3 (Homo sapiens) (UniProt Q9Y6Q9); assay: SRC3 coactivator transcriptional activity inhibitors, confirmation, cell-based, luminescence, quadruplicate (AID 588792;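 active = mean inhibition over 43.08%, the solvent-only control mean plus 3 SD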;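 also: 0% = DMSO treated cells and 100% = gossypol at 36 µM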); conditions: HEK293 GAL4-SRC3 luciferase reporter, at 3.6 µM, active compounds read high
[2] = test system: transactivating tegument protein VP16 (Human herpesvirus 1), Gal4-VP16 luciferase reporter; assay: VP16 transactivation inhibitors, counter-screen for SRC3 inhibitor project, cell-based, luminescence, high throughput (AID 588794; in the data active = inhibition above about 30%); conditions: mammalian cells, VP16-driven luciferase reporter luminescence; at 3.6 µM; active compounds read high
[3] = target: Nuclear receptor coactivator 1 (Homo sapiens) (UniProt Q15788); assay: SRC1 coactivator transcriptional activity inhibitors, confirmation, cell-based, luminescence, quadruplicate (AID 588820;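 active = mean inhibition above 46.68%, the untreated control wells mean plus 3 SD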;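 also: 0% = DMSO wells and 100% = gossypol 36 µM treated wells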); conditions: HEK293 GAL4-SRC1 luciferase reporter, at 3.6 µM, active compounds read high
[4] = VP16 transactivation inhibitors, counter-screen for SRC1 inhibitor project, cell-based, luminescence, high throughput (AID 588824); conditions: cell-based VP16 transactivation luciferase luminescence; at 3.6 µM; active compounds read high

Sequence of Nuclear receptor coactivator 3 (Homo sapiens) (Q9Y6Q9 whole entry, looked up, the tested form may be a part): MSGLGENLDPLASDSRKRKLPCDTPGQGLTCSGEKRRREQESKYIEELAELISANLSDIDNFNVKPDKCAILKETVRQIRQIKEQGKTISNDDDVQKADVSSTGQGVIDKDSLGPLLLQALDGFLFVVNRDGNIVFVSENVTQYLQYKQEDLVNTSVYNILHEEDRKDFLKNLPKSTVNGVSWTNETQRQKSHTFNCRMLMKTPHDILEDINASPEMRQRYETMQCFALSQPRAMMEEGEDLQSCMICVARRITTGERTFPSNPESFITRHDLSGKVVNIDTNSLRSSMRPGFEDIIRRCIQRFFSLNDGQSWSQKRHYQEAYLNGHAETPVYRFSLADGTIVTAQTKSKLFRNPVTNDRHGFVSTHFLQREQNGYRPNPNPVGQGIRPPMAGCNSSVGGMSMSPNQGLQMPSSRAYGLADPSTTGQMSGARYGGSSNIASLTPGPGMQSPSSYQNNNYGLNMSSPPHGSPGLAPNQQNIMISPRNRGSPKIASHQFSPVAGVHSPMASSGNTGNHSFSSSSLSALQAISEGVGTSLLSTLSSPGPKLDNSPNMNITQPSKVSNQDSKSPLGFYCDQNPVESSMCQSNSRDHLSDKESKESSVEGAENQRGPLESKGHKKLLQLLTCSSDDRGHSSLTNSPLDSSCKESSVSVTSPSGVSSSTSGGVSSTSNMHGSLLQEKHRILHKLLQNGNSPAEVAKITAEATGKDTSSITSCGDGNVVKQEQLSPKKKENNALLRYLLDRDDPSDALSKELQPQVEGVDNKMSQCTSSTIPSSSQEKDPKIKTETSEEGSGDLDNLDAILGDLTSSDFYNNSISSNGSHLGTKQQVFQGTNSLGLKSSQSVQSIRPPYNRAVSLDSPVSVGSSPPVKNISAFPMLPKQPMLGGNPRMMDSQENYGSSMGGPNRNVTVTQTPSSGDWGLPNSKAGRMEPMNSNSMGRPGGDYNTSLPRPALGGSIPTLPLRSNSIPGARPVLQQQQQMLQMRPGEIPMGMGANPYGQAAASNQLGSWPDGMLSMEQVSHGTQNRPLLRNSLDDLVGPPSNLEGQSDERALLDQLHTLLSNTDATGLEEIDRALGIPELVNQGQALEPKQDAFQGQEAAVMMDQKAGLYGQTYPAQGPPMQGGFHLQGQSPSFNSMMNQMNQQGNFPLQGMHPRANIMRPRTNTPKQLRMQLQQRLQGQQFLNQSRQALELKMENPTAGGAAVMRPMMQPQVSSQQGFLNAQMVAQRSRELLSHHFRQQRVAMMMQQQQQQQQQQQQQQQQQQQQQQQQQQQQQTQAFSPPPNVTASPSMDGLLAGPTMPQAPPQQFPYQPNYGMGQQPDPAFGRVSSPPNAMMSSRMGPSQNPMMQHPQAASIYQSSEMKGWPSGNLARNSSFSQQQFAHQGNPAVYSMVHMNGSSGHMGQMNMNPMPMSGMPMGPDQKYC
Sequence of Nuclear receptor coactivator 1 (Homo sapiens) (Q15788 whole entry, looked up, the tested form may be a part): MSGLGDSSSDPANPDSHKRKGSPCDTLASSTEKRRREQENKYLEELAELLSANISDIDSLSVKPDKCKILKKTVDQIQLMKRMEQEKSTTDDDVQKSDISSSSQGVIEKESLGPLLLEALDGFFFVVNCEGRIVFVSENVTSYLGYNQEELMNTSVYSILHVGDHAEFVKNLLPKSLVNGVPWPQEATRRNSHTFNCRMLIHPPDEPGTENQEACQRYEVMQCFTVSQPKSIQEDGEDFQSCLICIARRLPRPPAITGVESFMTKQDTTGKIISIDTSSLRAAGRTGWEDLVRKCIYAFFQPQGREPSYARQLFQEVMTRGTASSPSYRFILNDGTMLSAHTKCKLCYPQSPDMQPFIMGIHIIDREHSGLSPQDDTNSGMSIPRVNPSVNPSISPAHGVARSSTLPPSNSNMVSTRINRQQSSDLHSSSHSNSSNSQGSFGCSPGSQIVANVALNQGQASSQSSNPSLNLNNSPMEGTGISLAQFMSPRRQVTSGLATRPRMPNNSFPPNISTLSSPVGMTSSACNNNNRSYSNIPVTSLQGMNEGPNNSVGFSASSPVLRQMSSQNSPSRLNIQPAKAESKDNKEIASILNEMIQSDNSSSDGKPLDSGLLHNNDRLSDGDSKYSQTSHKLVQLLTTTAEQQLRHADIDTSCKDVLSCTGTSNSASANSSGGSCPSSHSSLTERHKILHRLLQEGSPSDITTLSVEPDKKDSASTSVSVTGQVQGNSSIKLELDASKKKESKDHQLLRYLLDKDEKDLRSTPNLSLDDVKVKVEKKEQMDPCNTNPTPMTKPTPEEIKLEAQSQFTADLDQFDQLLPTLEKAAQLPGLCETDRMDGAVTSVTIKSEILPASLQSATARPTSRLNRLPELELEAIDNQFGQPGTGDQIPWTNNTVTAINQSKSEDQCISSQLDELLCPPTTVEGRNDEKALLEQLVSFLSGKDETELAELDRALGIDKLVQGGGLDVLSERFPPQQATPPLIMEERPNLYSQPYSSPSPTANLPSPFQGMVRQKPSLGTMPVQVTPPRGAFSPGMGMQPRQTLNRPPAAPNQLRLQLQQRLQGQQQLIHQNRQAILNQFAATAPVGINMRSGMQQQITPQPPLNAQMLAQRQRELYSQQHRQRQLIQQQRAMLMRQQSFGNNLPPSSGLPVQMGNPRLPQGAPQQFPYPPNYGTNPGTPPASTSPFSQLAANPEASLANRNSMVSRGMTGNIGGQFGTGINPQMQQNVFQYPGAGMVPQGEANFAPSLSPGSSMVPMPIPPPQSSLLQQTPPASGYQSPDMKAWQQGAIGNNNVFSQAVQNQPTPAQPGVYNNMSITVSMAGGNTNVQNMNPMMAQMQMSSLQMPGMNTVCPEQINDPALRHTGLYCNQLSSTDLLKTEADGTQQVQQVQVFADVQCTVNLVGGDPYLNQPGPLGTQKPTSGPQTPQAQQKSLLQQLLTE

Structure (SMILES) | inhibition [1] | inhibition [2] | inhibition [3] | inhibition [4]
Cc1cc(/C=C2/C(=O)NN(c3ccccc3)C2=O)c(C)n1-c1ccc(O)cc1 | -13.6% | -41.7% | -66% | -74.4%
O=[N+]([O-])c1ccc(Oc2ccc(F)cc2)c2ccncc12 | 46.8% (active) | 36% (active) | 47.6% (active) | 35.4% (active)
CC(C)n1c(-c2cccnc2)nc2cnccc21 | 29.8% | 26.9% | 38.1% | 18.9%
O=c1[nH]c(=S)ccn1C1OC(CO)C(O)C1O (stereo unspecified) | 3.59% | -0.78% | -11.9% | -8.74%
CCN(CC)S(=O)(=O)c1cccc(NC(=O)COC(=O)c2[nH]c(C)c(C(C)=O)c2C)c1 | 20% | 42.5% (active) | 6.19% | 42.8% (active)
CC(C)(C)OC(=O)NCC(=O)Oc1cc2oc(=O)cc(-c3ccccc3)c2cc1Cl | 21.9% | 15.7% | 21.3% | 15.3%
COc1ccc2cc3c(N)nn(C(=O)c4ccc(F)cc4)c3nc2c1 | 69.8% (active) | 36.1% (active) | 56.7% (active) | 36.3% (active)
CCN1CCN(c2ccc(Nc3ccnc4ccccc34)cc2)CC1 | 43.5% (active) | 32.1% (active) | 40.1% | 42.5% (active)
Cc1ccc(-c2cc3c(N=O)c4ccccc4c-3n[nH]2)cc1 | 66.2% (active) | 59.7% (active) | 30.2% | 53% (active)
